Compound activity: PubChem BioAssay, several laboratories
Only some compounds are listed: those with a hit (about 3.4% of all), similar ones and a draw of the others.
Bim-Mcl-1: disrupts Bim peptide binding to human Mcl-1; Q07820; Bead-based flow cytometry, Bim peptide-Mcl-1 binding; inhibition, % at 10 µM; actives 0.1% (n = 190,000); AID 1009; in the data active means inhibition above about 40%;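 further: 0% = no compound tracer wells and 100% = peptide blocker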
p47phox inh: blocks human p47phox regulatory protein of NADPH oxidases; P14598; p47phox/p22phox peptide binding, fluorescence polarization, 2 h; inhibition, % at 24.7 µM; actives 0.53% (n = 220,000); AID 1274;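 further: 0% = p47phox with labelled peptide and 100% = labelled peptide alone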
Target sequence (P14598 whole entry, looked up): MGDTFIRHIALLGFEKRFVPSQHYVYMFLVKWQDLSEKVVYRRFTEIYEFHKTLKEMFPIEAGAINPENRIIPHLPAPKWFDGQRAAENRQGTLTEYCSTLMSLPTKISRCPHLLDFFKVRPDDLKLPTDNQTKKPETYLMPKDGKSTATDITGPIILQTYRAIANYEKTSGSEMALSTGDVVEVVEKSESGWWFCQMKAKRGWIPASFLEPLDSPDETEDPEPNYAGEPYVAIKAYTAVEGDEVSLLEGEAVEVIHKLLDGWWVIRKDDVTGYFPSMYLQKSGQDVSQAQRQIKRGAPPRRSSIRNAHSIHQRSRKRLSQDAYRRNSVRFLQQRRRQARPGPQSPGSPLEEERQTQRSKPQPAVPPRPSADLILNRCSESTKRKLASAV
Mcl1-Noxa inh: Mcl-1/Noxa interaction inhibition | TR-FRET Mcl-1/Noxa peptide binding, 2 h | inhibition, % at 21.7 µM | actives 1.5% (n = 220,000) | AID 1022;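 active means compounds that cut the protein-peptide binding signal by more than 50% relative to plate controls in a single-dose test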;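 further: His-tagged Mcl-1 with rhodamine Noxa BH3 peptide and terbium anti-His antibody; 0% = Mcl-1 plus Noxa peptide wells and 100% = peptide-only wells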
eIF4E-4G inh: eIF4E/eIF4G interaction inhibition in translation initiation; AID 782; TR-FRET eIF4E-eIF4GI(517-606) binding, 2 h; actives 0.37% (n = 220,000); inhibition, % at 21.7 µM; P63073+Q04637;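 further: 0% = full FRET control wells and 100% = background wells lacking eIF4GI fragment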
Mcl1 Bid PPI: disrupts binding of human Mcl-1 to Bid peptide | Q07820 | actives 0.97% (n = 220,000) | inhibition, % at 21.7 µM | AID 1021 | TR-FRET Mcl-1/Bid-Dy647 peptide binding, 1536-well;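 active means compounds that cut the binding signal by more than half at the single screening dose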;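 further: His-tagged Mcl-1 with europium anti-His antibody binding Bid BH3 peptide; 0% = Mcl-1 plus peptide wells and 100% = peptide-only wells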
14-3-3 Bad inh: disrupts binding of bovine 14-3-3 zeta to phospho-Bad peptide; P63103; TR-FRET 14-3-3zeta/Dy647-pBad peptide displacement, 1 h; inhibition, % at 21.7 µM; actives 0.71% (n = 220,000);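 active means inhibition above about 70%, limit read from the data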;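 further: 0% = full 14-3-3 plus peptide FRET controls and 100% = background without 14-3-3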
Target sequence (P63103 whole entry, looked up): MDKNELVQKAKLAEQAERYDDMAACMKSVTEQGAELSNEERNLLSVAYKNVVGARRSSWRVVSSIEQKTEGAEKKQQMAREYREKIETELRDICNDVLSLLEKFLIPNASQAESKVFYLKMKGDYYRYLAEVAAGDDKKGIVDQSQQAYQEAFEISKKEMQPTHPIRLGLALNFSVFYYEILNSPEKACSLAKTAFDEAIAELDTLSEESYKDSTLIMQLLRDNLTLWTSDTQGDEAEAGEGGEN
An asterisk follows results filed as active; · = no result shown; [ ] = dose if it differs, or a comment.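 How the source made its calls, unless noted: active means inhibition above about 30% (limit read from the data); inactive means the rest.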

SMILES	Bim-Mcl-1	p47phox inh	Mcl1-Noxa inh	eIF4E-4G inh	Mcl1 Bid PPI	14-3-3 Bad inh
CC(=O)n1nc(-c2ccc(C)cc2)nc1NCc1ccc(F)cc1	0.0	-0.4	-2.5	-0.1	-5.0	-1.3
NC1=NC(=O)/C(=C/c2cn(CCC(=O)O)nc2-c2ccc(Cl)cc2)S1	-6.0	-55.0	72.5*	3.9	43.1	5.1
Cc1cc(OCC(O)CNC(C)(C)C)ccc1Cl (stereo not given)	-3.0	-6.1	9.3	0.0	-6.0	-16.2
CCCCOC(=O)Nc1nnc(SCCOc2ccc(C)cc2)s1	-2.0	-10.0	2.1	43.5*[fluorescence artefact?]	-23.4	4.5
CC(=O)c1cc(C(=O)N2CCc3c([nH]c4ccccc34)C2C2CCCCC2)[nH]n1 (stereo not given)	-1.0	-14.1	1.2	1.4	-54.2	-9.5
N#CC1(C#N)COC23CCCCC2C1(C#N)C(=N)O3 (stereo not given)	0.0	141.0*	12.4	5.1	-31.8	1.4
CN(CC1CCOCC1)C(=O)CC1C(=O)NCCN1Cc1ccc(Cl)c(F)c1 (stereo not given)	·	7.5	13.6	0.2	-15.3	-0.1
Brc1cnc2nc(SC/C=C/c3ccccc3)[nH]c2c1	·	-3.2	6.5	-4.1	-7.5	8.2
COc1ccc(/C=C(\C#N)C(=O)Nc2cc(C)c(Cl)cc2OC)cc1O	·	-26.6	70.7*	16.2	9.9	63.8
CCOC(=O)c1cc(-c2nnc(-c3ccc(Cl)cc3)o2)c(C)nc1C	40.0*	-4.7	5.9	-0.5	-11.2	-6.6
COc1ccc([N+](=O)[O-])cc1NC(=O)CSc1nccc(C)n1	1.0	-12.5	57.1*	-4.2	-13.1	-16.1
Nc1ncc(N=Nc2cc(C(=O)O)ccc2Cl)s1	·	-23.6	66.9*	2.1	-65.0	45.0
CN1C(=O)/C(=C/c2cc(N=Nc3ccccc3)ccc2O)SC1=S	-4.0	-21.5	53.8*	1.6	6.8	6.7
Cc1cc(C)cc(N2CC(O)=C(c3nc4ccccc4c(=O)[nH]3)C2=N)c1	-4.0	2.8	-39.3	12.8	-179.9	76.8*
Cc1ccc(NC2=C/C(=N\S(=O)(=O)c3cccs3)c3ccccc3C2=O)c(C)c1	-6.0	-5.8	27.6	-3.4	-21.6	4.6
COc1ccc2cc3c(N)nn(C(=O)c4ccc(Cl)c([N+](=O)[O-])c4)c3nc2c1	8.0	21.8	16.9	15.9	54.1*	73.8*[fluorescence artefact?]
N#CC12COC3(CCCCC3C1(C#N)C#N)OC2=N (stereo not given)	·	4.9	10.2	-2.7	-137.5	-2.0
CCN1C(=O)/C(=C\c2nc3ccccc3c(=O)n2-c2ccccc2)c2ccccc21	-5.0	-0.5	27.4	-5.6	45.1	78.4*[fluorescence artefact?]
Nc1c2c(nc3ccc(Br)cc13)N(Cc1ccccc1)CC2	0.0	21.7	83.5*	1.1	13.8	6.8
CCOC(=O)N1CCN(c2c(NCCCN(CC)Cc3ccccc3)c(=O)c2=O)CC1	8.0	-9.7	76.5*	5.1	-48.7	-14.9
COc1ccc(CCNC(=O)Cn2cnc3scc(-c4ccccc4)c3c2=O)cc1OC	0.0	-9.8	12.3	1.3	-15.0	-3.5
c1ccc(Nc2cccc(Nc3ccccc3)c2)cc1	-6.0	-0.6	88.0*	12.7	20.5	28.6
CC(C)(C)N1C(=O)c2ccc(C(=O)O)cc2C1=O	-4.0	-11.9	14.5	3.1	11.4	10.6
COC1=C/C(=C/c2c(N)n3c(nc2=O)sc2cc(S(C)(=O)=O)ccc23)C=CC1=O	·	-74.0	54.3*	5.4	-8.6	-8.9
O=C1Nc2ccccc2/C1=N\N=C\c1ccc(O)c(O)c1	·	-20.6	65.4*	-0.7	-40.1	-2.5
SMILES	Bim-Mcl-1	p47phox inh	Mcl1-Noxa inh	eIF4E-4G inh	Mcl1 Bid PPI	14-3-3 Bad inh
CCC(=O)c1ccc(OCC(O)CN2CCOCC2)cc1 (stereo not given)	0.0	-9.5	3.8	-10.1	-1.0	1.8
N#C/C(=C/c1ccc(OCc2ccc(C(=O)O)cc2)c(Br)c1)c1cccc(F)c1	-8.0	-11.1	74.3*	9.7	-43.0	14.6
Cc1cccn2c(=O)c3cc(C(=O)NCc4ccco4)c(=N)n(CCc4ccccc4)c3nc12	·	-2.5	80.3*	-3.7	0.8	14.9
Cc1ccc(-c2nn(CCC(=O)O)cc2/C=C\C(=O)c2ccc(Br)cc2)cc1	-1.0	-26.6	9.5	1.3	15.1	0.0
Cc1onc(-c2c(F)cccc2Cl)c1C(=O)N1CCOC12CCCCC2	-1.0	1.4	9.3	-0.3	-31.1	-22.2
O=C(CSc1nnc(C2COc3ccccc3O2)o1)Nc1nccs1 (stereo not given)	1.0	37.4*	-23.0	-0.8	-36.1	-1.5
COc1ccc(Cl)cc1Nc1nc(-c2sc(NC(=O)c3ccccc3)nc2C)cs1	-2.0	-14.4	31.7	-8.6	70.3*	65.2
CCOC(=O)Cn1c(=O)oc2cc(S(=O)(=O)NCCc3ccc(OCC)c(OCC)c3)ccc21	-1.0	102.9*	21.8	-3.3	-32.1	-3.2
O=C(COC(=O)CCC(=O)c1ccc(Cl)cc1)NC1CC1	-1.0	1.2	5.2	5.0	7.0	10.8
CCOC(=O)C1=c2/c(=C/c3ccncc3)c(N)c(C(=O)OC)n2C(=O)C(c2ccncc2)S1 (stereo not given)	3.0	23.7	30.2	13.3	62.4*	58.1
Cc1nc(NC(=O)c2cccc(-c3cc4ccccc4oc3=O)c2)ccc1Br	-4.0	40.6*	-34.0	6.5	57.8*	65.1
Nc1c2c(nc3ccccc13)N(C1CCCCC1)CC2	0.0	6.0	38.8	4.0	6.8	55.9
Fc1cccc(NC(=S)NCc2ccccc2Cl)c1	·	-14.5	16.1	2.8	-14.6	-5.8
O=C(NNC(=O)C1CCCN(c2ncccn2)C1)c1ccncc1 (stereo not given)	2.0	8.6	3.6	-0.3	7.2	13.9
O=C(NCc1ccc(Cl)cc1)c1ccc(CNc2c(N3CCCC3)c(=O)c2=O)cc1	·	-4.8	4.4	56.6*	-16.7	-2.8
Cn1nc(C(=O)OCC(=O)NC2CCS(=O)(=O)C2)c2ccccc2c1=O (stereo not given)	-2.0	-8.8	1.1	-0.3	-22.8	-6.5
CCCn1c(=O)c(C(=O)NCc2ccco2)c(O)c2ccccc21	0.0	-4.2	-65.2	4.2	-2.1	-10.1
CCCC(c1nnnn1CCOC)N1CCN(C(=O)c2ccco2)CC1 (stereo not given)	-4.0	-4.3	10.7	-1.1	-5.4	81.2*
CCn1cc(C(=O)NCc2ccco2)c(=O)c2cc(S(=O)(=O)N3CCCCCC3)ccc21	0.0	-10.3	12.3	2.0	-12.9	2.4
Cc1ccc(Cl)cc1NC1=C/C(=N\S(=O)(=O)c2cccs2)c2ccccc2C1=O	-29.0	84.1*	4.3	-20.1	-19.1	3.6
Cc1ccc(S(=O)(=O)CCC(=O)OCc2ccc(Cl)c(Cl)c2)cc1	0.0	1.2	10.9	9.3	55.2*	3.9
CN(C)c1ccc(Nc2nc(-c3cccnc3)cs2)cc1	0.0	-1.1	60.2*	-10.5	-20.7	-18.8
COc1ccc(C(N)CCc2ccc(C)o2)cc1 (stereo not given)	0.0	-5.5	20.3	-2.7	-65.2	87.9*[fluorescence artefact?]
